Screens (PubChem BioAssay)
TDP1 cell CPT: DT40-hTDP1 cell growth loss with CPT. chicken DT40 Tdp1-/-;hTDP1 cells + 20 nM CPT, ATP luminescence, 48 h. Potency, µM (titrated, usually from 46.2 µM), usual class: inhibitors. 420,000 compounds, 12% hits; also: nearly all actives have a fitted effect of over 55% in size
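Chicken DT40 Tdp1-/- cells complemented with human TDP1, 400 cells/well, exposed to compounds plus 20 nM camptothecin for at least 48 h at 37 C; viability read as ATP content by CellTiter-Glo luminescence.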
KAT2A inh: blocks human GCN5L2 histone acetyltransferase. Q92830. GCN5L2 HAT assay, ThioGlo1 CoA-SH fluorescence. Potency, µM (doses to about 58.9 µM), most hits filed as inhibitors. 390,000 compounds, 0.21% hits
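GCN5L2 (20nM final) in 50mM HEPES, 0.1mM EDTA pH 7.5, 0.01% Tween-20 was preincubated 15 min at room temperature with compound, then given ThioGlo1 (50uM), H3(1-25) peptide (75uM) and acetyl-CoA (70uM); CoA-thiol fluorescence (Ex340/Em540) was read at 0 and 20 min.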
TDP1 cell noCPT: qHTS for Inhibitors of human tyrosyl-DNA phosphodiesterase 1 (TDP1): qHTS in cells in absence of CPT; DT40 Tdp1-/- hTDP1 cells, no CPT, ATP luminescence, 48 h; Potency, µM (doses to about 46.2 µM), actives largely listed as inhibitors; 420,000 compounds, 15% hits; also: nearly all actives have a fitted effect of over 55% in size
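No-CPT arm: Tdp1-/-;hTDP1 DT40 cells (400/well) plus compounds, incubated ≥48 hr at 37 °C. Readout CellTiter-Glo luminescence.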
TDP1 inh: inhibitors of human tyrosyl-DNA phosphodiesterase TDP1; recombinant TDP1, AlphaScreen DNA substrate cleavage; Potency, µM (titrated, usually from 130 µM), hits mostly inhibitors; 350,000 compounds, 0.28% hits; also: nearly all actives have a fitted effect of over 40% in size
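Steps: enzyme plus compound, 15 min RT; add biotin/phosphotyrosine-FITC oligonucleotide (15 nM final), react 5 min; add donor/acceptor beads (10 ug/ml final), 10 min; read AlphaScreen. Tdp1 at 1 nM final.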
PLK1 PBD block: inhibitors of human PLK1 polo-box domain binding. P53350. Plk1 PBD binding of FITC phosphopeptide, fluorescence polarization. Potency, µM, usual class: inhibitors. 360,000 compounds, 2.8% hits; also: series mostly up to about 57 µM; nearly all actives have a fitted effect of over 65% in size
Target sequence (P53350 whole entry, looked up, the tested form may be a part): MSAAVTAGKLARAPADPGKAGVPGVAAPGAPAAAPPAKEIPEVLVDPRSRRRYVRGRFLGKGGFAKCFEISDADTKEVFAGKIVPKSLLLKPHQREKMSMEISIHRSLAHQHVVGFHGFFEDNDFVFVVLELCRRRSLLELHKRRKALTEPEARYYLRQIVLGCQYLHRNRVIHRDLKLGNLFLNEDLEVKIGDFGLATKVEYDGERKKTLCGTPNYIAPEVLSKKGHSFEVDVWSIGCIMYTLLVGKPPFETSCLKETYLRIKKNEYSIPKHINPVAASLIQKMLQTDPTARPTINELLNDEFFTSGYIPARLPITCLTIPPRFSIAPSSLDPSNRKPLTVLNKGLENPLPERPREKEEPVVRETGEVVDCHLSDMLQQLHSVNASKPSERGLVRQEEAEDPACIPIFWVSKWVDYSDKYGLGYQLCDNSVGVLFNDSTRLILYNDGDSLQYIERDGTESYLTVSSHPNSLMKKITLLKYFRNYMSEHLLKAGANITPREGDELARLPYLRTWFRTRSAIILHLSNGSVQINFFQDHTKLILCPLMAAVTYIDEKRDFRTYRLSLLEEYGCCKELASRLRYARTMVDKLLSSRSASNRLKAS
VDR inh: inhibitors of human vitamin D receptor; P11473; VDR-SRC2-3 peptide fluorescence polarization, 2 h; Potency, µM, usual class: inhibitors; 400,000 compounds, 0.93% hits; AID 504847
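Signal is fluorescence polarization, reporting how far test compounds block the interaction of VDR with the SRC2-3 coregulator peptide after a 2 h room-temperature incubation.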
Hits are given with their value. This is a sample that favours compounds with a hit; in the whole collection about 18% have one here. Calls follow the shape of the dose curve; as a rule, active = well fitted curve in the direction sought with a large enough effect; inconclusive = small, poorly fitted or top-dose-only effect, or another doubt; inactive = no such curve, though single readings can be large; an effect the other way counts as inactive or inconclusive.

`Cc1cc(C)nc(N/N=C/c2ccco2)n1` gave TDP1 cell CPT inactive, KAT2A inh inactive, TDP1 cell noCPT inactive, TDP1 inh inactive, PLK1 PBD block inactive and VDR inh inactive.
CCCS(=O)(=O)c1ncc(Cl)c(C(=O)N2CCN(c3ccc(OC)cc3)CC2)n1 was read as TDP1 cell CPT 2.1µM, KAT2A inh inactive, TDP1 cell noCPT 3.7µM, TDP1 inh inactive and VDR inh inconclusive.
Screening CCOc1ccc(S(=O)(=O)N(CC(=O)N2CCc3ccccc32)Cc2ccco2)cc1 returned TDP1 cell CPT 18.4µM, KAT2A inh inactive, TDP1 cell noCPT inconclusive, TDP1 inh inactive, PLK1 PBD block inactive and VDR inh inactive.
`CCOC(=O)N1CCN(Cc2nc(N)nc(Nc3ccc(OC)cc3)n2)CC1` gave TDP1 cell CPT inactive, KAT2A inh inactive, TDP1 cell noCPT inactive, TDP1 inh inactive, PLK1 PBD block inactive and VDR inh inactive.
Oc1ccc(-c2nc(-c3ccc(F)cc3)c(-c3ccncc3)[nH]2)cc1 was read as TDP1 cell CPT inconclusive, KAT2A inh inconclusive, TDP1 cell noCPT 6.51µM, TDP1 inh inactive, PLK1 PBD block inactive and VDR inh inactive.
Cc1nc(Br)c(Br)c(C)c1Br was read as TDP1 cell CPT inactive, KAT2A inh inactive, TDP1 cell noCPT inactive, PLK1 PBD block inactive and VDR inh inactive.
Screening COc1ccc(NC(=O)CSc2ncc3c(n2)-c2ccccc2N(Cc2ccc(C)cc2)S3(=O)=O)cc1Cl returned TDP1 cell CPT inconclusive, KAT2A inh inactive, TDP1 cell noCPT inconclusive, TDP1 inh inactive and VDR inh inactive.
CCCCC(=O)Nc1ccc(OCc2cc(=O)n3ccc(C)cc3n2)cc1 was read as TDP1 cell CPT inactive, KAT2A inh inactive, TDP1 cell noCPT inactive, TDP1 inh inactive and VDR inh inactive.
`O=C(CCl)N(c1ccc(Cl)cc1)c1c[nH]c2ccccc12` gave TDP1 cell CPT 1.84µM, KAT2A inh inactive, TDP1 cell noCPT 1.84µM, TDP1 inh inactive, PLK1 PBD block inactive and VDR inh inconclusive.
CC1CC(C)CN(CC(=O)c2c[nH]c3ccccc23)C1 (stereo not given) was read as TDP1 cell CPT inconclusive, KAT2A inh inactive, TDP1 cell noCPT 23µM, PLK1 PBD block inactive and VDR inh inactive.
`Cc1ccc(NS(=O)(=O)c2cc3c(cc2-c2ccccc2)NC(=O)CO3)cc1C` gave TDP1 inh inactive.
`O=C1CCC(=O)N1CO` gave TDP1 cell CPT inactive, KAT2A inh inactive, TDP1 cell noCPT inactive and VDR inh inactive.
Cc1c(NC(=O)C(C)OC(=O)c2cc(Cl)ccc2O)c(=O)n(-c2ccccc2)n1C (stereo not given) was read as TDP1 cell CPT inactive, KAT2A inh inactive, TDP1 cell noCPT inactive, TDP1 inh inactive, PLK1 PBD block inactive and VDR inh inactive.
For COc1cc(Cl)c(NC2=CC(=O)C(=O)c3ccccc32)c(OC)c1 the results were TDP1 cell CPT 12µM, KAT2A inh inactive, TDP1 cell noCPT inconclusive, TDP1 inh inactive, PLK1 PBD block inactive and VDR inh inactive.
`N#C/C(=C(\O)c1cc(Cl)sc1Cl)c1nc2ccccc2[nH]1` gave TDP1 cell CPT inconclusive, KAT2A inh inactive, TDP1 cell noCPT inconclusive, TDP1 inh inactive, PLK1 PBD block inactive and VDR inh inactive.
For Cc1occc1C(=O)N/N=C/C1=C(N2CCOCC2)C(=C\c2ccc(Cl)cc2Cl)/CC1 the results were TDP1 cell CPT inconclusive, KAT2A inh inactive, TDP1 cell noCPT 7.3µM, TDP1 inh inactive, PLK1 PBD block inactive and VDR inh inactive.
